# Test results from PubChem BioAssay (EPA / NIEHS).
# Values joined by “and” are separate entries in the source; they are usually repeats but may differ in a detail not shown here. Equal values may be shown once. Records with an inconclusive call do not appear. Active and inactive are the calls of the source. Rule for the calls, unless noted: active = hit-call score of the fitted dose curve at least 0.9, where 1 is the maximum; inconclusive = response in the unintended direction; inactive = score below 0.9.
# Columns and labels:
# [1] = biological target: mouse Estrogen Receptor alpha (Era), Esr1 (gene 13982) (UniProt P19785); assay: NVS_NR_mERa: NovaScreen (NVS) Nuclear Receptor Binding Assay for mouse Estrogen Receptor alpha (Era) (AID 2283378);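 note: hit means loss of bound radioligand signal relative to DMSO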
# Procedure, shortened: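 Cell-free radioligand binding with extracted mouse Era protein; competitive displacement of radiolabelled ligand, read by filter-based scintillation counting 18 hours after dosing. Loss of signal versus DMSO baseline taken as binding; single screening concentration 25 uM, actives followed in concentration series.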
# [2] = biological target: Estrogen receptor beta (Homo sapiens) (UniProt Q92731); assay: OT_ER_ERbERb_1440: Odyssey Thera (OT) 24-hour HEK293T Protein-Complementation Assay for Estrogen Receptor-beta/-beta Homodimer (AID 2283380);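 note: fluorescence gain from ER beta LBD homodimer complementation read by laser scanning cytometry; scored as signal increase over DMSO baseline for both agonists and antagonists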
# Procedure, shortened: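 HEK293T cells stably expressing human ER-beta LBD (aa 310-547) PCA homodimer pair, dosed 24 h; formaldehyde-fixed, Draq5-stained. Readout: increase in nuclear (agonist) or nuclear plus cytoplasmic (antagonist) fluorescence intensity versus DMSO, gain-of-signal fitting.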
# [3] = biological target: Estrogen receptor (Homo sapiens) (UniProt P03372); assay: OT_ERa_GFPERaERE_0480: Odyssey Thera (OT) 8-hour HeLa Transcription Induction Assay for Estrogen Receptor (AID 2283381; active = hit-call score of the fitted dose curve at least 0.9, where 1 is the maximum; inactive = score below 0.9)
# Procedure, shortened: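 Fluorescent reporter signal, imaged by microscopy and scored with image-analysis algorithms, was taken 8 h after chemical dosing of HeLa cells; activity was fitted upward relative to DMSO.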
# [4] = biological target: Estrogen receptor (Homo sapiens) (UniProt P03372); assay: OT_ERa_GFPERaERE_0120: Odyssey Thera (OT) 2-hour HeLa Transcription Induction Assay for Estrogen Receptor (AID 2283382)
# Procedure, shortened: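 HeLa, 384-well, 2 h chemical exposure; GFP reporter induction (ERE), fluorescence microscopy; high content image analysis; positive fitting direction vs DMSO.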
# [5] = biological target: Retinoic acid receptor RXR-alpha (Homo sapiens) (UniProt P19793); assay: OT_NURR1_NURR1RXRa_0480: Odyssey Thera (OT) 8-hour HEK293T Protein Complementation Assay for Nurr1/retinoid X receptor (RXR) (AID 2283385)
# Procedure, shortened: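 8 h compound exposure, HEK293T; Nurr1/RXRα fragment complementation; fluorescence intensity; positive fitting direction vs DMSO baseline.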
# [6] = biological target: Retinoic acid receptor RXR-alpha (Homo sapiens) (UniProt P19793); assay: OT_NURR1_NURR1RXRa_1440: Odyssey Thera (OT) 24-hour HEK293T Protein Complementation Assay for Nurr1/retinoid X receptor (RXR) (AID 2283386)
# Procedure, shortened: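 Interaction of Nurr1 with RXRα brings fused reporter fragments together in human HEK293T cells, restoring a functional reporter. Fluorescence intensity is measured 24 h after chemical treatment, and values are analysed in the positive direction against DMSO.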
# [7] = biological target: Peroxisome proliferator-activated receptor gamma (Homo sapiens) (UniProt P37231); assay: OT_PPARg_PPARgSRC1_0480: Odyssey Thera (OT) 8-hour Protein-Complementation Assay for Peroxisome Proliferator-activated Receptor Gamma / SRC-1 Co-activator (AID 2283387)
# Procedure, shortened: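 Protein-fragment complementation of split Venus YFP reports PPARg/SRC-1 interaction in HEK293T (transfected 48 h before treatment), exposed 8 h. Readout: N/C fluorescence ratio at 488 nm from imaging, Draq5 for segmentation, positive fit relative to DMSO.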
# [8] = biological target: Peroxisome proliferator-activated receptor gamma (Homo sapiens) (UniProt P37231); assay: OT_PPARg_PPARgSRC1_1440: Odyssey Thera (OT) 24-hour Protein-Complementation Assay for Peroxisome Proliferator-activated Receptor Gamma/ SRC-1 Co-activator (AID 2283388)
# Procedure, shortened: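 HEK293T cells transiently transfected with PPARg and SRC-1 fused via (Gly4Ser)2 linker to split Venus YFP fragments (IFP1/IFP2) were dosed 24 h; fixed, Draq5-stained, imaged at 488/635 nm; nuclear/cytoplasmic fluorescence ratio scored versus DMSO baseline, gain-of-signal.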
# [9] = biological target: Bile acid receptor (Homo sapiens) (UniProt Q96RI1); assay: OT_FXR_FXRSRC1_0480: Odyssey Thera (OT) 8-hour HEK293T Protein-Complementation Assay for Farnesoid X receptor/SRC-1 Co-activator (AID 2283383)
# Procedure, shortened: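 Human kidney HEK293T cells carried FXR/SRC-1 fragment-complementation constructs. Compounds were added and incubated 8 h. Reporter reassembly upon receptor–co-activator interaction was then quantified by fluorescence, with curves fitted in the positive direction relative to DMSO.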
# [10] = biological target: Bile acid receptor (Homo sapiens) (UniProt Q96RI1); assay: OT_FXR_FXRSRC1_1440: Odyssey Thera (OT) 24-hour HEK293T Protein-Complementation Assay for Farnesoid X receptor/SRC-1 Co-activator (AID 2283384)
# Procedure, shortened: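 Compounds are applied to human kidney HEK293T cells expressing bait and prey fused to reporter protein fragments; after 24 h, reconstituted reporter fluorescence is measured. Activity is fitted as signal gain over DMSO.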
# [11] = biological target: Agonist Androgen Response Element (ARE), AR (gene 367) (UniProt P10275); assay: OT_AR_ARELUC_AG_1440: Odyssey Thera (OT) 24-hour CHO-K1 Luciferase Assay for Agonist Androgen Response Element (ARE) (AID 2283379)
# Procedure, shortened: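 Seed CHO-K1 cells; dose compounds for 24 h; add D-luciferin plus ATP in PBS; read luminescence. Signal increase relative to vehicle defines agonist activity, with at least 3 replicate wells per sample.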
# [12] = CEETOX_H295R_11DCORT: CeeTox H295R High-throughput Steroidogenesis Assay for 11-Deoxycortisol (11DCORT) (AID 2283432; active = hit-call score of the fitted dose curve at least 0.9, where 1 is the maximum; inactive = score below 0.9;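 for AC50: 11-deoxycortisol secreted into the medium measured by LC-MS/MS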); settings: actives raise or lower the signal
# Procedure, shortened: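 Human adrenal H295R cells were prestimulated with 10 uM forskolin for 48 h, then exposed to test chemical (0.1% DMSO final) for 48 h. Medium 11-deoxycortisol was quantified by MTBE extraction and HPLC-MS/MS; bidirectional fitting relative to DMSO.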
# [13] = CEETOX_H295R_OHPREG: CeeTox H295R High-throughput Steroidogenesis Assay for OH-Pregnenolone (OHPREG) (AID 2283434; active = hit-call score of the fitted dose curve at least 0.9, where 1 is the maximum; inactive = score below 0.9); settings: actives raise or lower the signal
# Procedure, shortened: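 Human adrenal H295R cells were prestimulated 48 h with 10 uM forskolin, then exposed 48 h to chemical in 0.1% DMSO. Medium 17alpha-hydroxypregnenolone was quantified by HPLC-MS/MS after MTBE extraction; bidirectional fitting versus DMSO baseline.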
# [14] = CEETOX_H295R_OHPROG: CeeTox H295R High-throughput Steroidogenesis Assay for OH-Progesterone (OHPROG) (AID 2283435; active = hit-call score of the fitted dose curve at least 0.9, where 1 is the maximum; inactive = score below 0.9;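 for AC50: 17alpha-hydroxyprogesterone secreted into medium measured by HPLC-MS/MS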); settings: actives raise or lower the signal
# Procedure, shortened: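 H295R, 10 uM forskolin prestim 48 h; cmpd in 0.1% DMSO 48 h; medium MTBE-extracted, HPLC-MS/MS for OH-progesterone; 7-pt std curve; bidirectional fit vs DMSO; MTT viability, chemicals diluted until viability >/=70%.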
# [15] = CEETOX_H295R_ANDR: CeeTox H295R High-throughput Steroidogenesis Assay for Androstenedione (ANDR) (AID 2283436; active = hit-call score of the fitted dose curve at least 0.9, where 1 is the maximum; inactive = score below 0.9); settings: actives raise or lower the signal
# Procedure, shortened: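 H295R human adrenal cells (passages ≤10) were exposed to test chemicals for 48 h; androstenedione in medium was MTBE-extracted and quantified by HPLC-MS/MS against a 7-point standard curve. Bidirectional fitting used DMSO as baseline.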
# Chain of Estrogen receptor (Homo sapiens) (P03372 whole entry, looked up): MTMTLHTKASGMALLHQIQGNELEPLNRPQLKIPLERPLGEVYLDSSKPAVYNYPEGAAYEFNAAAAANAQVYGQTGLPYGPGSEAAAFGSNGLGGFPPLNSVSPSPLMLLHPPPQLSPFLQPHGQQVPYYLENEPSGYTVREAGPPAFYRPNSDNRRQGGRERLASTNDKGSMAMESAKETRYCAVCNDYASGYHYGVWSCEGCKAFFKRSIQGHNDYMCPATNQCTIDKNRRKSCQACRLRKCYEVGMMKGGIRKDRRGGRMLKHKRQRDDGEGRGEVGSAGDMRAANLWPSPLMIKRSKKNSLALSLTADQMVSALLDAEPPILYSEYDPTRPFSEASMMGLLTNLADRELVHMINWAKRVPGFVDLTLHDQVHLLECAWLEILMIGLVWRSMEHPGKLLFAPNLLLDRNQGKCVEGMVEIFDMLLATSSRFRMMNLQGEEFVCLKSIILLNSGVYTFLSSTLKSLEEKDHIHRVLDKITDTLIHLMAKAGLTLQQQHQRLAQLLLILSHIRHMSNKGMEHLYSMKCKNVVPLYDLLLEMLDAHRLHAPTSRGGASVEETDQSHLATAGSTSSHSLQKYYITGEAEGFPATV
# Chain of Retinoic acid receptor RXR-alpha (Homo sapiens) (P19793 whole entry, looked up, the tested form may be a part): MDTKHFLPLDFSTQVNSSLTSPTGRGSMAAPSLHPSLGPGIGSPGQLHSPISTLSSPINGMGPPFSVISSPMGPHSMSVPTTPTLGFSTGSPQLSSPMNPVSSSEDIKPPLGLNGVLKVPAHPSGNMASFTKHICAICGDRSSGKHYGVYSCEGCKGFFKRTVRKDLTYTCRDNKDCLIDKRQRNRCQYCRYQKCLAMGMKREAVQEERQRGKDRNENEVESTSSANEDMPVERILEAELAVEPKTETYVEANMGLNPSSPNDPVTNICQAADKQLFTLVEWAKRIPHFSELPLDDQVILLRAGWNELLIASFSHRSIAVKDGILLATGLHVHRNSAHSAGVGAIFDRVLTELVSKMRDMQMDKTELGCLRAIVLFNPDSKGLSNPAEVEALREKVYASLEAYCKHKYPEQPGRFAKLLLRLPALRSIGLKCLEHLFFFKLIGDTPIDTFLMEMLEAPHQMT
# Chain of Estrogen receptor beta (Homo sapiens) (Q92731 whole entry, looked up, the tested form may be a part): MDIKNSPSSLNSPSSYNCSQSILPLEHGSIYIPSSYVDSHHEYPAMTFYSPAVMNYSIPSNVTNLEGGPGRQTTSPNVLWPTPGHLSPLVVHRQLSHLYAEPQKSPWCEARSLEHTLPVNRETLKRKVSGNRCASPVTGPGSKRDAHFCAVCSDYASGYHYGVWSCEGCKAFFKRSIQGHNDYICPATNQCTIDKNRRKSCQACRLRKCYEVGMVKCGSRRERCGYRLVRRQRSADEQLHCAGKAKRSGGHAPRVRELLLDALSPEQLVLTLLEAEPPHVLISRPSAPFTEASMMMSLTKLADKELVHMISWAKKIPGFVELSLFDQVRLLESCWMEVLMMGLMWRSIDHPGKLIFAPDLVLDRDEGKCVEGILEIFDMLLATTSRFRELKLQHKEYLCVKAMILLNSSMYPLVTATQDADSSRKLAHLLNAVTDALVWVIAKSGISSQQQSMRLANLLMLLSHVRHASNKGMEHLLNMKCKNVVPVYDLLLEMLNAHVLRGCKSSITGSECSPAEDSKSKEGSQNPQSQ
# Chain of Bile acid receptor (Homo sapiens) (Q96RI1 whole entry, looked up, the tested form may be a part): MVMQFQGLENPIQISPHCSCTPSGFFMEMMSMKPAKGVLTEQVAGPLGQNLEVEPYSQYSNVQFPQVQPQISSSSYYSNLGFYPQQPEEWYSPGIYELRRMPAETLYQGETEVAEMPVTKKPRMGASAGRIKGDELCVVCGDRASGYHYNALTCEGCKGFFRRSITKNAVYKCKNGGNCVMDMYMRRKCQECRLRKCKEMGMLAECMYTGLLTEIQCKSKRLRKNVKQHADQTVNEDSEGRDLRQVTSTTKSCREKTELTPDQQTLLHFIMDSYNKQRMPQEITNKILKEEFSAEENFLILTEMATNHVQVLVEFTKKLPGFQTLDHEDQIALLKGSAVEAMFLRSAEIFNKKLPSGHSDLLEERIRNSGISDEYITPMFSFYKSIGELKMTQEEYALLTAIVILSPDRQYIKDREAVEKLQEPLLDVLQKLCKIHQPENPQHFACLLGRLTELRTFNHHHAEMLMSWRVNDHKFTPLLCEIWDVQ
# Chain of Peroxisome proliferator-activated receptor gamma (Homo sapiens) (P37231 whole entry, looked up, the tested form may be a part): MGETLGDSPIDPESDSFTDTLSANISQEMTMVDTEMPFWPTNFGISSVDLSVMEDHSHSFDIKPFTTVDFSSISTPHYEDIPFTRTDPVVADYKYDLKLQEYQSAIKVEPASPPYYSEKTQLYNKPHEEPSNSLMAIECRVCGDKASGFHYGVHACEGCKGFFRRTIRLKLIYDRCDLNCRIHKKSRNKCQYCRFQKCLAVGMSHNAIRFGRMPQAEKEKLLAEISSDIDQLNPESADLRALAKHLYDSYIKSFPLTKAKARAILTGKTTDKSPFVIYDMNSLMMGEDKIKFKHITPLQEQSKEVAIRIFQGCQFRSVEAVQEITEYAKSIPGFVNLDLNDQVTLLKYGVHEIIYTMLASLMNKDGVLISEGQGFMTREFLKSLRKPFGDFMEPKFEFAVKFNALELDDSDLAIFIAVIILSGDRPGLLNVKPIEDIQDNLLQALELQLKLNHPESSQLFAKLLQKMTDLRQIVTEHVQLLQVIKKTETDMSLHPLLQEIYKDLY
# Chain of mouse Estrogen Receptor alpha (Era), Esr1 (gene 13982) (P19785 whole entry, looked up): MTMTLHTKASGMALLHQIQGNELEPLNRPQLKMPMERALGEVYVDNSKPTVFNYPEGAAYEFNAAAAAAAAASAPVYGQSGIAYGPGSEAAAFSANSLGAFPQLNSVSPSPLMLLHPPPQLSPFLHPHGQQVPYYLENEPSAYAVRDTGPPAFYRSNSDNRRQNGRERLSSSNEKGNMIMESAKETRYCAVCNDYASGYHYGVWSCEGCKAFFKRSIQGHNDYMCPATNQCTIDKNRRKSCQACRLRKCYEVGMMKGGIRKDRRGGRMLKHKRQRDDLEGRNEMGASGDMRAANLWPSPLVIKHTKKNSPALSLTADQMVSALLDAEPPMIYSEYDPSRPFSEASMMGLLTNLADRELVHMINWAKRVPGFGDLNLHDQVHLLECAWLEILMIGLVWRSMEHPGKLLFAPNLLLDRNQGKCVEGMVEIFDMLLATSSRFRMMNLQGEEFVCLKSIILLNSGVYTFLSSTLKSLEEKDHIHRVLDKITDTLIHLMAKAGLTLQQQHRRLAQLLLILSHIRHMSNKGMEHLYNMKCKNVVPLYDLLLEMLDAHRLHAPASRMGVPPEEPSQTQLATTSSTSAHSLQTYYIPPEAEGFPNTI
# Chain of Agonist Androgen Response Element (ARE), AR (gene 367) (P10275 whole entry, looked up): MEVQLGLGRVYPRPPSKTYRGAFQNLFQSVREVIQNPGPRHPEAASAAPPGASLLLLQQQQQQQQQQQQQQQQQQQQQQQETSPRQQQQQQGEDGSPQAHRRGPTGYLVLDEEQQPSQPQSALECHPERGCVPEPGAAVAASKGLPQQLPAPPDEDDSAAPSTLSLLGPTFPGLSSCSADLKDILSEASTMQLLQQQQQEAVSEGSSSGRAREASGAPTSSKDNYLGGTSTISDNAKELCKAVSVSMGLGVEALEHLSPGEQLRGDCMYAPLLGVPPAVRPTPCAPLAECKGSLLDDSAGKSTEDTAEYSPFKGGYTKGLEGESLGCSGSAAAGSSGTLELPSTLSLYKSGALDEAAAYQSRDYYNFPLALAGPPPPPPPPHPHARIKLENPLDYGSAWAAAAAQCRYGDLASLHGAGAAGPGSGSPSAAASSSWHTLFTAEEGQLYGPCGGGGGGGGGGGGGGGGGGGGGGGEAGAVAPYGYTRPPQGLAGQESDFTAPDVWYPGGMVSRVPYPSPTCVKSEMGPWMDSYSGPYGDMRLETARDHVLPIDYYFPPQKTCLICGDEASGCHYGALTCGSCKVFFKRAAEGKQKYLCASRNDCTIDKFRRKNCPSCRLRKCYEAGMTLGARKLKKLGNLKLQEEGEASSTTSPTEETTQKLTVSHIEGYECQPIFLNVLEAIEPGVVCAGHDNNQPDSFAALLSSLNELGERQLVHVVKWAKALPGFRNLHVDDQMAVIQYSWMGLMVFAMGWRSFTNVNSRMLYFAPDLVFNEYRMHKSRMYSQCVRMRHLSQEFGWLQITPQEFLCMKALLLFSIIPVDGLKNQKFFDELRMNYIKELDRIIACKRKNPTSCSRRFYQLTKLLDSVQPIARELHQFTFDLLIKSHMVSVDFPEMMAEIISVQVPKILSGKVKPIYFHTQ
structure (smiles),measurement,setting,value
OCC(CO)n1cnc(-c2ccc(F)cc2)c1-c1ccnc(Oc2ccccc2)n1,outcome,[1],inactive
same,outcome,[2],inactive
same,outcome,[3],inactive
same,outcome,[4],inactive
same,outcome,[5],inactive
same,outcome,[6],inactive
same,outcome,[7],inactive
same,outcome,[8],inactive
O=[Si]=O,outcome,[2],inactive
same,outcome,[3],inactive
same,outcome,[4],inactive
same,outcome,[7],inactive
same,outcome,[8],inactive
CC(C)c1cccc(C(C)C)c1NC(=O)NS(=O)(=O)c1cc(C(C)(C)O)co1,outcome,[2],inactive
same,outcome,[9],inactive
same,outcome,[10],inactive
same,outcome,[5],inactive
same,outcome,[6],inactive
O=C(Oc1ccccc1)c1cccc(C(=O)Oc2ccccc2)c1,outcome,[11],inactive
same,outcome,[2],inactive
same,AC50,[9],72 µM (active)
same,outcome,[10],inactive
same,AC50,[5],75.2 µM (active) and 79.8 µM (active)
same,outcome,[7],inactive
same,outcome,[8],inactive
same,AC50,[12],36.4 µM (active)
same,outcome,[13],inactive
same,outcome,[14],inactive
same,outcome,[15],inactive
Oc1ccc(O)cc1,AC50,[2],26.4 µM (active)
same,outcome,[3],inactive
same,outcome,[4],inactive
same,outcome,[5],inactive
same,AC50,[6],44 µM (active)
same,outcome,[7],inactive
same,outcome,[8],inactive
same,outcome,[12],inactive
same,outcome,[13],inactive
same,outcome,[14],inactive
CCCCCCCCCCCCCCCCO,outcome,[2],inactive
same,outcome,[3],inactive
same,outcome,[4],inactive
same,outcome,[5],inactive
same,outcome,[7],inactive
same,outcome,[8],inactive
Cc1cn([C@H]2C=C[C@@H](CO)O2)c(=O)[nH]c1=O,outcome,[2],inactive
same,outcome,[9],inactive
same,outcome,[5],inactive
same,outcome,[7],inactive
same,outcome,[8],inactive
CCCCOC(=O)CCCCC(=O)OCCCC,outcome,[2],inactive
same,outcome,[7],inactive
same,outcome,[8],inactive
c1ccc2occc2c1,outcome,[3],inactive
same,outcome,[4],inactive
same,outcome,[10],inactive
same,outcome,[5],inactive
same,outcome,[7],inactive
same,outcome,[8],inactive
O=NO,outcome,[6],inactive
same,outcome,[7],inactive
same,outcome,[8],inactive
CC(=O)CC(c1ccccc1)c1c(O)c2ccccc2oc1=O (centres undefined),outcome,[5],inactive
NC=O,outcome,[2],inactive
same,outcome,[7],inactive
same,outcome,[8],inactive
CO[C@@H]1COCC[C@@H]1N[C@@H]1CC[C@@](C(=O)N2CCc3ncc(C(F)(F)F)cc3C2)(C(C)C)C1,outcome,[2],inactive
same,outcome,[5],inactive
same,outcome,[7],inactive
same,outcome,[8],inactive
CC(C)COC(=O)CCCCC(=O)OCC(C)C,outcome,[9],inactive
same,outcome,[10],inactive
same,outcome,[5],inactive
same,outcome,[7],inactive
same,outcome,[8],inactive
N[C@@H](Cc1c[nH]c2ccccc12)C(=O)O,outcome,[2],inactive
same,outcome,[5],inactive
same,outcome,[6],inactive
same,outcome,[7],inactive
same,outcome,[8],inactive
Cc1occc(=O)c1O,outcome,[6],inactive
same,outcome,[7],inactive
same,outcome,[8],inactive
CC(N)=O,outcome,[2],inactive
same,outcome,[6],inactive
same,outcome,[7],inactive
same,outcome,[8],inactive
O=C1O[C@H]([C@H](O)CO)C(O)=C1O,outcome,[2],inactive
same,outcome,[5],inactive
same,outcome,[6],inactive
same,outcome,[7],inactive
same,outcome,[8],inactive
CC(C)(C)c1ccccc1,outcome,[2],inactive
same,outcome,[5],inactive
Nc1nc(Cl)nc2c1ncn2[C@H]1C[C@H](O)[C@@H](CO)O1,AC50,[9],15.2 µM (active)
same,AC50,[10],21.1 µM (active)
same,AC50,[5],50 µM (active) and 41.2 µM (active)
same,AC50,[6],46.7 µM (active) and 44.1 µM (active)
same,outcome,[12],inactive
same,AC50,[13],6.46 µM (active)
same,outcome,[14],inactive
CC(=O)O[C@]1(C(C)=O)CC[C@H]2[C@@H]3C=C(Cl)C4=CC(=O)[C@@H]5C[C@@H]5[C@]4(C)[C@H]3CC[C@@]21C,outcome,[2],inactive
same,AC50,[5],28 µM (active)
same,outcome,[7],inactive
same,outcome,[8],inactive
same,AC50,[13],2.37 µM (active)
same,AC50,[14],3.63 µM (active)
CC(C)c1cccc(C(C)C)c1,outcome,[3],inactive
same,outcome,[4],inactive
same,outcome,[9],inactive
same,outcome,[5],inactive
same,outcome,[7],inactive
same,outcome,[8],inactive
COC(=O)CCC(=O)OC,outcome,[3],inactive
same,outcome,[4],inactive
same,outcome,[9],inactive
same,outcome,[10],inactive
same,outcome,[5],inactive
same,outcome,[7],inactive
same,outcome,[8],inactive
CC(=O)S[C@H](C(=O)N[C@H]1Cc2ccccc2[C@H]2CCC[C@@H](C(=O)O)N2C1=O)C(C)C,outcome,[9],inactive
same,outcome,[5],inactive
same,outcome,[7],inactive
same,outcome,[8],inactive
CC(=O)OCC(COC(C)=O)OC(C)=O,outcome,[2],inactive
same,outcome,[7],inactive
same,outcome,[8],inactive
O=C(O)c1[nH]n(-c2ccc(S(=O)(=O)O)cc2)c(=O)c1N=Nc1ccc(S(=O)(=O)O)cc1,outcome,[3],inactive
same,outcome,[4],inactive
same,outcome,[10],inactive
same,outcome,[5],inactive
same,outcome,[7],inactive
same,outcome,[8],inactive
CCCC(=O)O,outcome,[5],inactive
same,outcome,[6],inactive
same,outcome,[7],inactive
same,outcome,[8],inactive
O=C1c2c(O)cccc2Cc2cccc(O)c21,outcome,[9],inactive
same,outcome,[10],inactive
same,outcome,[5],inactive
same,outcome,[6],inactive
same,outcome,[7],inactive
same,outcome,[8],inactive
same,AC50,[12],50 µM (active)
same,outcome,[13],inactive
same,AC50,[14],66.3 µM (active)
CCCC[C@H]1CN(CC2CCOCC2)C(=O)OC12CCN(C1(C)CCN(C(=O)c3c(C)ncnc3C)CC1)CC2,outcome,[6],inactive
same,outcome,[7],inactive
same,outcome,[8],inactive
COC(=O)CCCC(=O)OC,outcome,[10],inactive
same,outcome,[5],inactive
CC(=O)OC1CC(C)OC(C)O1 (centres undefined),outcome,[2],inactive
same,outcome,[9],inactive
same,outcome,[7],inactive
same,outcome,[8],inactive
C/C=C/c1ccc(OC)cc1,outcome,[2],inactive
same,outcome,[5],inactive
same,outcome,[7],inactive
same,outcome,[8],inactive
Oc1ccccc1O,AC50,[2],31 µM (active)
same,outcome,[5],inactive
same,outcome,[7],inactive
same,outcome,[8],inactive
same,outcome,[12],inactive
same,outcome,[13],inactive
same,outcome,[14],inactive
CC(C)(O)c1ccc(CNC(=O)c2cccnc2Oc2ccc(F)cc2)cc1,outcome,[2],inactive
same,outcome,[12],inactive
same,outcome,[13],inactive
same,outcome,[14],inactive
O=C(O)c1cccnc1,outcome,[2],inactive
same,outcome,[10],inactive
same,outcome,[7],inactive
same,outcome,[8],inactive
